Shiga inhibitor: inhibitors of Shiga toxin in Vero cells; Vero cells, Shiga toxin protein synthesis inhibition reporter; inhibition, % at 38.7 µM; actives 9.2% (n = 290,000); AID 2315; in the data active means inhibition mostly above about 28%, no sharp cut-off; inactive means mostly below about 43%; further: 0% is about no effect
AmpC no deterg: blocks E. coli AmpC beta-lactamase in detergent-free assay; AmpC nitrocefin hydrolysis, absorbance 480 nm, 0.0001% Triton; Potency, µM (series often up to 57.1 µM), for the others: top-dose activity change, negative = inhibition, actives largely listed as inhibitors; actives 0.52% (n = 330,000); AID 485341;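 further: potency means the concentration at half of the fitted maximal effect; plate controls were no compound for no effect and no enzyme for full effect; nearly all actives have a fitted effect of over 20% in size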
Target sequence (P00811 whole entry, looked up): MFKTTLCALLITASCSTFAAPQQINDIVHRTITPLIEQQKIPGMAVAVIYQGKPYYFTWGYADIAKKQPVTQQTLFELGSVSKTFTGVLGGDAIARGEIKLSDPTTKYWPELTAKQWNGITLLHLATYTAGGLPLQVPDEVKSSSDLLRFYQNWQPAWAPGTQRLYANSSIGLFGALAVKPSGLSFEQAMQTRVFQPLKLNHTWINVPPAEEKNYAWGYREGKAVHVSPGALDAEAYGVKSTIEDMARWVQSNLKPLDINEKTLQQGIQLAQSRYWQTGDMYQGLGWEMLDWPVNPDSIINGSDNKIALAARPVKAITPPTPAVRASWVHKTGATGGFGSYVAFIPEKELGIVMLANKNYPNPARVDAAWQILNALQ
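20 mM phosphate pH 7.0 + 0.01% (detergent screen) or 0.0001% Triton X-100; 5.3 nM AmpC reagent; cpd preinc 15 min RT; nitrocefin (800 uM stock) to start; A480 q20 s × 4 min; Activity was normalised to no-enzyme and no-compound control wells.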
NS1 inh: blocks influenza NS1 protein function; actives 0.4% (n = 270,000); Potency, µM (top dose mostly 46.1 µM), without a hit: top-dose activity, positive = more growth; calls by dose curve; further: potency means the concentration at half of the fitted maximal effect; actives are rising curves; nearly all actives have a fitted effect of over 50% in size
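S. cerevisiae expressing influenza A NS1, grown in glucose, washed, then diluted 1:100 into pH 6.0 -URA galactose medium with 23 nl compound. Growth recovery read as OD600; NS1-free strain serves as control.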
AmpC inh detg: AmpC beta-lactamase inhibition with detergent present. actives 0.041% (n = 370,000). P00811. AmpC hydrolysis of nitrocefin, absorbance 480 nm, 0.01% Triton. Potency, µM (series often up to 114 µM), inactives show at the highest dose activity change, negative = inhibition, actives largely listed as inhibitors. AID 485294;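 further: potency means the concentration at half of the fitted maximal effect; 0% = no-compound wells and -100% = no-enzyme wells; nearly all actives have a fitted effect of over 25% in size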
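AmpC (5.3 nM in the dispensed reagent) in 20 mM phosphate pH 7.0 with 0.01% (detergent screen) or 0.0001% Triton X-100 was preincubated with compounds for 15 min at room temperature. Nitrocefin was then added from an 800 uM solution, and hydrolysis was followed at 480 nm.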
Cycloheximide cs: affects cycloheximide protein synthesis inhibition readout, counter-screen | max response, % | cell reporter, cycloheximide protein synthesis inhibition counterscreen | actives 12% (n = 300,000); in the data active means max response mostly above about 13%, no sharp cut-off; inactive means mostly below about 14%; further: read at 38.3 µM for the half of the compounds with a filed dose; 0% is about no effect
Starred values were filed as active, the others as inactive; ? = inconclusive; · = no result given; + = active, no number. The sample as a whole holds a higher share of hits than the screen did. Unless noted, the call rests on the fitted dose curve; in most records, active means well fitted curve in the direction sought with a large enough effect; inconclusive means small, poorly fitted or top-dose-only effect, or another doubt; inactive means no such curve, though single readings can be large; an effect the other way counts as inactive or inconclusive.

SMILES	Shiga inhibitor	AmpC no deterg	NS1 inh	AmpC inh detg	Cycloheximide cs
CCOC(=O)c1ccc2c(c1)nc(-c1ccccn1)n2CC	106.5*	62.5%	-14.3%	-9.8%	61.3*
Nc1ccc(C(=O)N/N=C\c2ccc(OC(=O)c3ccccc3Cl)cc2)cc1	21.1	-37.5%	-19.9%	-4.2%	37.6*
CN(C(=O)CSc1nc2scc(-c3ccccc3)c2c(=O)[nH]1)c1ccccc1	·	-21.4%	·	·	·
CCCCn1nc2cc(C(=O)NC3CCCc4ccccc43)ccc2c1OCC (stereo not drawn)	-7.5	0.6%	5.3%	4.1%	1.9
COc1ccc(C(=O)Nc2ccc([N+](=O)[O-])cn2)cc1OC	-26.4	-20.9%	-11.2%	?	16.1
COc1cccc(-c2ccc3c(N)c(C(=O)c4ccc(F)cc4)sc3n2)c1	·	·	·	7.4%	·
O=C1c2ccccc2C(=O)N1CCSc1nncs1	7.4	-6.8%	-9.7%	-13.0%	-1.5
C=CCN(Cc1ccc(OC)c(OC)c1)C(=O)c1cc2cc(F)ccc2[nH]1	36.4	40.0%	-20.4%	-11.9%	-0.6
CC1CCCC(C)N1CCCNC(=O)c1ccc2nc(N3CCCCC3)sc2c1 (stereo not drawn)	58.8*	31.6%	-2.2%	?	18.0*
COC(=O)c1ccccc1NC(=O)c1cc2sccc2n1C	6.3	-24.9%	-7.6%	?	1.4
Cc1ccc(-n2c(C)cc(/C=C3\SC(=O)NC3=O)c2C)cc1	83.3*	-38.0%	-3.4%	1.6%	31.9*
CCc1ccc(NC(=O)C2C3C=CC(C4CC34)C2C(=O)O)cc1 (stereo not drawn)	19.1	-13.4%	-2.7%	?	13.9*
O=C(/C=C/c1ccc2c(c1)OCO2)c1ccc(F)cc1	77.6*	-25.8%	-46.7%	-13.8%	41.5*
COc1ccc(-c2c(-c3cc(OC)c(OC)c(OC)c3)noc2C)cn1	18.9	52.5%	-29.1%	?	6.5
Cc1ccc(-c2csc(NC(=O)CSc3nnc4c(n3)[nH]c3ccccc34)n2)cc1	-9.5	-56.4%	3.2%	-18.1%	-4.0
Cc1cc(C(=O)COc2ccc3ccc(=O)oc3c2)c(C)n1Cc1cccs1	11.6	-26.7%	9.7%	?	19.9*
CCC(=O)Nc1ccc(NC(=O)c2cc3ccccc3o2)c(OC)c1	33.7*	4.9%	18.8%	?	26.9*
CCc1ccc(CNC(=O)C2CCN(C(=O)c3ccc(-n4ccc5ccccc54)s3)CC2)cc1	·	·	·	-7.2%	·
CCOc1ccc2nc(SCc3ccc(OC)cc3)sc2c1	35.3	-30.0%	-28.5%	-14.6%	19.7*
Cc1ccc(NC(=O)c2cn(-c3ccccc3)nc2-c2ccccc2)cc1	·	·	·	1.6%	·
COc1cc(/C=N/Nc2nc(N3CCCCC3)nc(N3CCCCC3)n2)ccc1OC(=O)c1ccco1	-6.4	-40.8%	5.6%	-6.1%	-2.5
CC(C)(C)OC(=O)N1CCC(c2c(C(=O)NCCN3CCC(Cc4ccccc4)CC3)cnn2-c2ccccc2)CC1	·	·	·	-7.3%	·
COC1CCN(C(=O)C2CCC(=O)N(CCc3cccc(F)c3)C2)CC1 (stereo not drawn)	22.7	0.6%	-9.8%	-0.7%	28.3*
O=C(CCOc1ccccc1)Nc1ccc(Br)cc1	57.2*	-35.4%	0.0%	-2.5%	38.3*
O=C(N/N=C/c1ccc(OC(=O)c2ccccc2)cc1)c1cccc(O)c1	39.1	-41.1%	·	2.8%	32.6
SMILES	Shiga inhibitor	AmpC no deterg	NS1 inh	AmpC inh detg	Cycloheximide cs
N#Cc1ccc(CSc2nnc(-c3cnccn3)o2)cc1	1.7	-1.3%	-1.4%	?	-1.8
CC(=O)N1CCc2cc(Br)cc(S(=O)(=O)CCC(=O)N3CCN(c4ccccc4Cl)CC3)c21	·	·	·	-5.8%	·
COc1cc(OC)cc(C(=O)NCC2CCCN(C(=O)c3csc(C(C)C)n3)C2)c1 (stereo not drawn)	-7.7	15.5%	6.8%	0.7%	21.4*
CN(C)Cc1c(O)ccc2c1O/C(=C\C=C\c1ccccc1)C2=O	18.2	56.3%	?	1.5%	13.2*
CCOC(=O)c1cnc2c(OC)cccc2c1Nc1ccc2c(c1)OCCO2	27.8*	-10.4%	-4.2%	?	28.7*
Cc1ccc(-c2cc(C(=O)NCC3CCCO3)no2)cc1 (stereo not drawn)	48.9*	-8.3%	-42.1%	-19.5%	47.7*
O=c1[nH]c(SCCOc2ccccc2)nc2ccccc12	35.3	·	-0.1%	-4.5%	20.5
CC(=O)c1ccc(S(=O)(=O)N2CCN(c3nn(C)c(=O)n(C)c3=O)CC2)cc1	·	1.9%	·	?	·
FC(F)(F)c1cc(NC(=S)N2c3ccccc3-n3cccc3[C@H]2c2cccnc2)cc(C(F)(F)F)c1	·	·	-15.9%	·	·
CC(c1ccco1)N(C(=O)Nc1ccc(Cl)cc1)c1ccccn1 (stereo not drawn)	12.3	-26.3%	-46.0%	?	10.6*
COc1ccc2c(c1)CC/C(=C\C=C\c1ccccc1)C2=O	43.9*	-57.8%	-27.3%	-6.6%	25.2*
CCOC(=O)N1CCC(NC(=O)c2cnn(-c3cccc(F)c3)c2-n2cccc2)CC1	·	·	·	2.1%	·
CC(C)(C)c1ccc(C(=O)NC(=S)N2CCOCC2)cc1	91.8*	17.3%	0.7%	3.1%	45.7*
COc1ccc(C2C3=C(N=C4SCC(=O)N42)c2ccccc2CC3)cc1 (stereo not drawn)	75.8*	1.6%	7.2%	-2.7%	39.1*
Cc1nc(NC(=O)/C=C/c2ccc(F)cc2)sc1C(=O)N(C)C	-3.1	-34.5%	16.9%	1.3%	8.2
COc1cccc2cc(C(=O)NC3CC4CCC3C4)oc12 (stereo not drawn)	20.9	-31.4%	-52.7%	-6.9%	14.0*
O=C(Nc1ccc(Br)cc1)c1ccco1	15.5	-20.9%	-66.0%	-4.0%	29.8*
Fc1ccc(-n2cc(-c3ccccc3)c3c(NC4CCCCC4)ncnc32)cc1	·	·	·	-4.3%	·
CCOc1ccc(NC(=O)C2CCCN(S(=O)(=O)c3cccc4nonc34)C2)cc1 (stereo not drawn)	·	·	·	0.3%	·
CC(Oc1cccc(Cl)c1)C(=O)Nc1nc(-c2ccccn2)cs1 (stereo not drawn)	·	-39.6%	·	-3.4%	·
O=C(Nc1ccc(C#Cc2ccccc2)cc1)C1CC1	51.0*	-15.7%	-3.2%	-2.2%	44.2*
S=C(NCCc1ccccc1)Nc1ccc(Br)cc1	16.2	-35.9%	-16.6%	?	52.8*
COc1ccc(C2CC(c3ccc4ccccc4c3)=NN2C(=O)CSc2ncccn2)cc1 (stereo not drawn)	43.1*	51.5%	?	1.0%	14.8*
O=C(Nc1cc2c(cc1C(=O)c1ccccc1Br)OCCO2)c1ccccc1	·	·	·	1.9%	·
CCSc1nnc([C@@H](N)Cc2c[nH]c3ccccc23)o1	13.2	0.8%	-8.9%	-1.1%	13.1
SMILES	Shiga inhibitor	AmpC no deterg	NS1 inh	AmpC inh detg	Cycloheximide cs
Cc1ccc(OCC(=O)N(Cc2ccco2)Cc2ccco2)cc1C	·	·	·	1.0%	·
CC(=O)c1ccc(NC(=O)c2ccccc2Sc2ncnc3sc(C)c(C)c23)cc1	+	74.7%	-2.3%	-2.8%	17.5*
CCOC(=O)C1(Cc2ccccc2)CCCN(C(=O)c2cn[nH]c2)C1 (stereo not drawn)	-6.3	6.0%	16.6%	-5.1%	-2.3
CCOc1ccc(CC(=O)Nc2c(C(=O)c3ccccc3)oc3ccc(Cl)cc23)cc1OCC	·	·	·	-0.9%	·
Cc1c(C(=O)NC2CCOC2)oc2c(F)cccc12 (stereo not drawn)	113.8*	-5.5%	-3.8%	-2.0%	71.2*
C=CCN(CC=C)C(=S)Nc1ccccc1	25.4	-6.5%	3.7%	-6.9%	3.9
Oc1c(Br)cc(/C=N/Nc2nncc3ccccc23)cc1Br	66.8	-8.2%	4.7%	0.3%	29.8*
